Compound activity from PubChem BioAssay.
Hits are enriched below; roughly 2.4% of the tested compounds scored in any of these assays.
CHO-K1 Ca antag = nonselective inhibitor or artifact in parental CHO-K1 cells; inhibition, % at 3 µM; AID 602250; 360,000 compounds, 0.6% hits; ATP-induced calcium, Fluo-8 fluorescence;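 active = inhibition above a per-plate cutoff, the plate's mean sample inhibition plus 3 SD, cut at about 24% in these data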;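 also: 0% = DMSO plus EC80 ATP and 100% = DMSO alone without ATP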
M1 antag = antagonists of human M1 muscarinic receptor. 360,000 compounds, 1.3% hits. P11229. inhibition, % at 3 µM. CHO-K1 hM1, Fluo-8 calcium fluorescence, ACh EC80 antagonist;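 active = percent inhibition above its own plate's cutoff, namely the mean of that plate's compound wells plus 3 SD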;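 also: peak over basal fluorescence ratio during 140 s after agonist addition; 0% = ACh EC80 plus DMSO and 100% = DMSO alone without agonist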
Target sequence (P11229 whole entry, looked up): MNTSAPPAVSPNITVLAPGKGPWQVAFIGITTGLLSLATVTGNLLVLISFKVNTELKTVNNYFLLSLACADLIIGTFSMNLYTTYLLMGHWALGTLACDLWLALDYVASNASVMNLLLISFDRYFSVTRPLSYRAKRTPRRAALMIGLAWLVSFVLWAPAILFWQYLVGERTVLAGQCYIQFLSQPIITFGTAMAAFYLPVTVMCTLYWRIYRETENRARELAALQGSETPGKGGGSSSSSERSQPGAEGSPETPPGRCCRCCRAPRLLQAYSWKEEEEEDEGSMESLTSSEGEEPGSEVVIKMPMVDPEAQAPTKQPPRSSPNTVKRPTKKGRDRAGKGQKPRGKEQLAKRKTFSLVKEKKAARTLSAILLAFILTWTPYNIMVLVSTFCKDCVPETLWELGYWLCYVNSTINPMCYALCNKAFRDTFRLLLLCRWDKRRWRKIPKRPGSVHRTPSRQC
M1 ag parental = nonselective activator or artifact in parental CHO-K1 cells | Fluo-8 calcium fluorescence; scaled to maximal ATP response, vehicle zero | activation, % at 3 µM | 360,000 compounds, 0.48% hits | AID 602248; in the data active = activation above about 15%;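 also: untransfected CHO-K1 host cells lacking M1 receptor as counterscreen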
M1 ag = human M1 muscarinic receptor agonism; P11229; CHO-K1 hM1, Fluo-8 calcium fluorescence, agonist mode; 0% DMSO, 100% acetylcholine EC100; activation, % at 3 µM; 360,000 compounds, 0.33% hits;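 active = activation above the run's mean compound activation plus 3 SD, cut at about 16% in these data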;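 also: peak over basal fluorescence ratio within a 140 s kinetic read after compound addition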
M1 PAM = positive allosteric modulators of human M1 muscarinic receptor | P11229 | CHO-K1 hM1, Fluo-8 calcium fluorescence, ACh EC20; 0% = ACh EC20, 100% = maximal ACh | activation, % at 3 µM | 360,000 compounds, 0.088% hits; in the data active = activation above about 19%, passing the limit was not always enough
CHO-K1 Ca PAM = M1 PAM counterscreen hit in parental CHO-K1 cells; ATP EC20, Fluo-8 calcium fluorescence; 0% at ATP EC20, 100% at ATP max; activation, % at 3 µM; 360,000 compounds, 0.02% hits; AID 602247;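 active = activation above the run cutoff, the mean activation of all test compounds plus 3 SD, cut at about 40% in these data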;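 also: peak over basal fluorescence ratio in a 140 s read after ATP addition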
* = called active by the depositor.

SMILES	CHO-K1 Ca antag	M1 antag	M1 ag parental	M1 ag	M1 PAM	CHO-K1 Ca PAM
CCOC(=O)C(O)(c1ccc(NC(=S)NC(=O)c2ccc(Cl)cc2Cl)cc1)C(F)(F)F (stereo not given)	16	25	8	21*	-1	8
O=c1c2ccccc2nc(-c2ccccc2)n1-c1ccncc1	31*	10	0	-1	7	-4
COC(=O)C1=C(c2cc3ccccc3o2)C[C@@H]2CC[C@H]1N2C(=O)NCc1ccc(F)cc1	-14	67*	0	-12	-38	12
COc1cccc(C(=O)C2CCCN(Cc3ccc4nonc4c3)C2)c1 (stereo not given)	0	10	1	-13	-30	13
C[N+](C)(C)CC#CCN1CCCC1=O	16	89*	2	120*	-12	7
O=c1[nH]c2ccccc2n1C1CCN(C(c2cccs2)c2nnnn2-c2ccc3c(c2)OCCO3)CC1 (stereo not given)	-28	-24	7	3	7	42*
CC(=O)N1CCN(Cc2ccc(Cl)nc2)CC1	-6	-2	1	-3	28*	9
O=C1Nc2ccc(Br)cc2C(c2ccccc2)=NC1O (stereo not given)	7	-3	0	2	17	-8
CCN(CC)S(=O)(=O)c1cc(NC(=O)C(C)N2CC=C(c3ccccc3)CC2)ccc1C (stereo not given)	-7	37*	0	-15	-28	19
Cc1cc(OCC(=O)N2CCC(C(N)=O)CC2)c2c3c(c(=O)oc2c1)CCCC3	-7	0	1	-3	-2	13
c1ccc(Nc2ccc3ccccc3c2)cc1	0	12	0	-5	-10	4
Oc1cccc(/C=N/NP(=S)(c2ccccc2)c2ccccc2)c1	25*	0	0	-3	2	-8
Cc1ccc(N2C(=O)NC(=O)/C(=C/c3cnc(-c4ccccc4)nc3)C2=O)cc1C	1	-4	3	-5	5	7
Cc1cc(Cl)ccc1C(=O)C1CCCN(C2CCSCC2)C1 (stereo not given)	-15	84*	0	-13	-33	11
N#CC(c1cccnc1)N1CCOCC1 (stereo not given)	-2	6	1	-7	4	-2
COc1ccc(OC(=O)N(C)C[C@H]2OCc3cnnn3CCCC(=O)N([C@H](C)CO)C[C@@H]2C)cc1	-4	-21	0	0	11	14
Nc1cc(C(=O)Nc2ccccc2F)ccc1N1CC2CC(C1)c1cccc(=O)n1C2 (stereo not given)	-6	-21	0	2	13	19
O=c1ccc2c(O)c3ccoc3cc2o1	-1	3	1	-3	-4	16
CC(C)(C)NC(=S)N1Cc2ccccc2-n2nncc2C1	-19	-12	0	-3	6	13
COCCN(C(=O)COC(=O)Cc1ccccc1)c1c(N)n(Cc2ccccc2)c(=O)[nH]c1=O	-3	-11	1	-4	5	0
O=C(c1ccc(Cl)cc1)C1CCCN(Cc2ccc3ncccc3c2)C1 (stereo not given)	-6	81*	7	0	-20	2
COc1ccc(CN2CCCC(C(=O)c3cccc(Cl)c3)C2)cc1 (stereo not given)	-10	42*	2	-5	-27	13
CN1c2ccc([N+](=O)[O-])cc2CC2(C(=O)NC(=O)NC2=O)C1c1ccccc1 (stereo not given)	1	-14	0	-4	7	3
Cc1ccccc1N1C(=O)NC(=O)/C(=C/c2ccc(N3CCOCC3)o2)C1=O	7	-16	3	3	13	-20
Cc1ccccc1-n1c(-c2ccc([N+](=O)[O-])cc2)nc2ccccc2c1=O	-2	49*	1	-10	-29	10
SMILES	CHO-K1 Ca antag	M1 antag	M1 ag parental	M1 ag	M1 PAM	CHO-K1 Ca PAM
CC(=NCCN1CCOCC1)c1c(O)n(C2CCCCC2)c(=O)[nH]c1=O	0	-2	0	-5	-2	10
Cc1cccc(NP(=O)(Oc2ccccc2)Oc2ccccc2)c1C	-4	30*	17*	-3	-17	16
C(#CCN1CCCCC1)COCc1ccccc1	-3	16	2	-6	-5	10
COc1cc(C)c(CNCCc2c[nH]c3ccccc23)cc1C	0	2	16*	-4	5	-3
O=c1[nH]c(=S)n(-c2ccccc2Cl)c(O)c1C=NCCN1CCNCC1	-9	26	3	39*	-13	5
CCC(c1nnnn1Cc1ccccc1)N1CCC(n2c(=O)[nH]c3ccccc32)CC1 (stereo not given)	7	16	8	-2	-13	-7
COc1ccc(CN2Cc3cc(-c4cccc(F)c4)ccc3-n3nncc3C2)cc1	-1	0	1	-9	-7	21
CC(C)[N+](C)(CCC(C(N)=O)(c1ccccc1)c1ccccc1)C(C)C	7	99*	1	-8	-26	8
CN1CCCCC1Cc1ccccc1 (stereo not given)	13	26	1	-6	-12	-4
CCC1(CC)C(=O)NC(=Nc2cccc(C(F)(F)F)c2)NC1=O	-2	-9	5	3	8	5
C=CCN1CC[C@]23c4c5ccc(O)c4OC2C(O)CC[C@@]3(O)[C@H]1C5 (stereo not given in full)	-11	1	0	-3	1	6
CNc1ccc2oc(C[C@H]3O[C@@]4(CC[C@H]3C)O[C@H]([C@H](C)C(=O)c3ccc[nH]3)[C@H](C)C[C@H]4C)nc2c1C(=O)O	49*	94*	33*	105*	-21	-5
O=P(Nc1ccccc1)(Oc1ccccc1)Oc1ccccc1	-3	37*	7	-3	-17	13
O=[N+]([O-])c1cc([As](=O)(O)c2ccc(O)c([N+](=O)[O-])c2)ccc1O	-8	-11	0	0	4	-2
COc1ccc(CN2CCCC(C(=O)c3ccc(Cl)cc3)C2)c(OC)c1 (stereo not given)	-7	39*	7	-6	-23	19
COc1ccccc1CN1CCCC(C(=O)c2ccccc2SC)C1 (stereo not given)	1	32	3	-6	-20	9
Fc1ccc(CCNCc2ccc(Br)cc2)cc1	-15	-3	4	-9	3	41*
O=C(Cn1c(=S)[nH]c2ccccc2c1=O)N1CCC2(CC1)OCCO2	-1	2	1	-4	-2	5
